Screens as filed in PubChem BioAssay.
Sampled rows, rich in hits. Any-hit rate of the full collection: about 6.7%.
T cruzi growth: T. cruzi intracellular proliferation inhibitors, primary screen, cell-based, beta-gal Tulahuen parasites, NIH3T3 host, luminescence; inhibition, % at 8.34 µM; AID 624255, 2012; T. cruzi beta-gal in NIH3T3, GalScreen luminescence, 90 h; 77,000 compounds, 5.9% hits;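 active = mean inhibition above about 93%, with at least 55% of replicates each passing it, limit read from the data, passing the limit was not always enough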
C diff HTS: C. difficile growth inhibitors, primary screen, HTS; Clostridium difficile clinical isolate growth, OD600, 24 h; hits give low values; growth activity, negative = inhibition, % at 16 µg/mL (by protocol); 86,000 compounds, 0.25% hits; AID 1259249, 2017;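 active = mean growth activity at or below -80% and every replicate also at or below -80%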
Pf Dd2 growth: P. falciparum Dd2 growth inhibitors, primary screen, SYBR Green fluorescence, single dose replicates | 72 h; hits give low values | 94,000 compounds, 2.3% hits | activity change, % at 10 µM; in the data active = activity change below about -80%
A number is an active result; ! = not confirmed by another sample.

For C[C@@H]1CN([C@H](C)CO)C(=O)c2cc(-c3ccc(C#N)cc3)cnc2O[C@H]1CN(C)C(=O)Nc1ccc(C(F)(F)F)cc1 the results were Pf Dd2 growth -94.
`C[C@H](CO)N1C[C@H](C)[C@H](CN(C)Cc2ccccn2)Oc2ncc(C#Cc3cccc(F)c3)cc2C1=O` gave T cruzi growth inactive, C diff HTS inactive and Pf Dd2 growth inactive.
C[C@H]1CN([C@@H](C)CO)C(=O)c2c(c3ccccc3n2C)-c2ccccc2CO[C@@H]1CN(C)Cc1ccc(O)cc1 was read as C diff HTS inactive and Pf Dd2 growth inactive.
For C[C@H](O)C#Cc1ccc2c(c1)O[C@@H](CN(C)C(=O)C1CCCCC1)[C@@H](C)CN([C@@H](C)CO)S2(=O)=O the results were T cruzi growth inactive, C diff HTS inactive and Pf Dd2 growth inactive.
`CNC[C@@H]1Oc2cc(C#Cc3ccncc3)ccc2S(=O)(=O)N([C@@H](C)CO)C[C@@H]1C` gave C diff HTS inactive and Pf Dd2 growth inactive.
CC(C)C#Cc1cnc2c(c1)C(=O)N([C@H](C)CO)C[C@H](C)[C@@H](CN(C)Cc1cccc(F)c1)O2 was read as T cruzi growth inactive, C diff HTS inactive and Pf Dd2 growth inactive.
`C[C@@H]1CN([C@@H](C)CO)C(=O)c2cccc(NC(=O)c3ccc(-c4nccs4)cc3)c2O[C@H]1CN(C)Cc1ccc(C(=O)Nc2ccccc2N)cc1` gave T cruzi growth inactive, C diff HTS inactive and Pf Dd2 growth -93.0.
For C[C@@H]1CCCCO[C@@H](CN(C)CC2CCCCC2)[C@@H](C)CN([C@H](C)CO)C(=O)c2cc(NC(=O)CCC(F)(F)F)ccc2O1 the results were T cruzi growth inactive, C diff HTS inactive and Pf Dd2 growth inactive.
`Cc1ccc(-c2ccc([C@H]3[C@H](CO)N4CCCCN(S(=O)(=O)c5cccc(C)c5)C[C@@H]34)cc2)cc1` gave T cruzi growth inactive, C diff HTS inactive and Pf Dd2 growth inactive.
C[C@@H]1CN([C@H](C)CO)C(=O)c2ccccc2-c2ccccc2CO[C@H]1CN(C)C(=O)Nc1cccc(Cl)c1Cl was read as C diff HTS inactive and Pf Dd2 growth -94.
CCCNC(=O)C[C@H]1CC[C@@H]2[C@H](COC[C@H](O)CN2C(=O)Nc2ccc(Cl)c(Cl)c2)O1 was read as T cruzi growth inactive, C diff HTS -101! and Pf Dd2 growth inactive.
O=C(NCc1ccncc1)[C@H]1N[C@H]2c3ccc(/C=C/c4ccccc4)c(=O)n3C[C@H]2[C@@H]1CO was read as T cruzi growth inactive, C diff HTS inactive and Pf Dd2 growth inactive.
Screening C[C@H]1CN([C@@H](C)CO)C(=O)c2cccc(NC(=O)Nc3ccc(F)cc3)c2O[C@H]1CN(C)Cc1ccc(C(=O)Nc2ccccc2N)cc1 returned C diff HTS inactive and Pf Dd2 growth inactive.
For CCCNC(=O)C[C@@H]1C[C@H]2c3cc(NC(=O)Nc4ccc(OC)cc4)ccc3O[C@H]2[C@H](CO)O1 the results were T cruzi growth inactive, C diff HTS inactive and Pf Dd2 growth inactive.
For CN1c2ccc(-c3ccccc3)cc2[C@@H]2[C@@H](CCN2C(=O)CC2CC2)[C@H]1CO the results were T cruzi growth inactive, C diff HTS inactive and Pf Dd2 growth inactive.
`COc1ccc(S(=O)(=O)Nc2ccc3c(c2)C(=O)N([C@@H](C)CO)C[C@H](C)[C@H](CN(C)C(=O)Nc2ccc(C(F)(F)F)cc2)O3)cc1` gave T cruzi growth inactive, C diff HTS inactive and Pf Dd2 growth inactive.
CO[C@@H]1CN(C)C(=O)c2cc(NC(=O)c3nc4ccccc4s3)ccc2OC[C@@H](C)N(Cc2ccccc2)C[C@H]1C was read as Pf Dd2 growth -86.
For COc1ccc(NC(=O)N(C)C[C@H]2OCCCC[C@@H](C)Oc3ccc(NS(=O)(=O)c4c(C)noc4C)cc3C(=O)N([C@@H](C)CO)C[C@H]2C)cc1 the results were T cruzi growth inactive, C diff HTS inactive and Pf Dd2 growth inactive.
O=C(Cc1cccnc1)N1CC(=O)N2[C@H](CO)[C@@H](c3ccc(C#CC4CCCC4)cc3)[C@H]2C1 was read as C diff HTS inactive and Pf Dd2 growth inactive.
For COc1cccc(C(=O)Nc2ccc3c(c2)C(=O)N(C)C[C@@H](OC)[C@H](C)CN[C@@H](C)CO3)c1 the results were T cruzi growth inactive and Pf Dd2 growth inactive.
For C[C@@H]1CN([C@@H](C)CO)C(=O)c2cccc(NC(=O)c3nc4ccccc4s3)c2O[C@@H]1CN(C)Cc1ccc(C(=O)Nc2ccccc2N)cc1 the results were T cruzi growth inactive and Pf Dd2 growth -90.9.
`C[C@@H]1CN([C@@H](C)CO)C(=O)c2cccc(NC(=O)c3cnccn3)c2O[C@H]1CN(C)Cc1ccc(Cl)c(Cl)c1` gave T cruzi growth inactive, C diff HTS inactive and Pf Dd2 growth -83.
For Cc1ccc(S(=O)(=O)Nc2ccc3c(c2)C(=O)N([C@@H](C)CO)C[C@@H](C)[C@@H](CN(C)S(=O)(=O)c2ccc(Cl)cc2)OCCCC[C@@H](C)O3)cc1 the results were T cruzi growth inactive, C diff HTS inactive and Pf Dd2 growth inactive.
`C[C@H](O)C#Cc1cnc2c(c1)C(=O)N([C@H](C)CO)C[C@H](C)[C@@H](CN(C)C(=O)Cc1ccncc1)O2` gave C diff HTS inactive and Pf Dd2 growth inactive.
COc1ccc(S(=O)(=O)Nc2ccc3c(c2)C(=O)N([C@H](C)CO)C[C@@H](C)[C@@H](CN(C)C(=O)NC2CCCCC2)OCCCC[C@@H](C)O3)cc1 was read as T cruzi growth inactive, C diff HTS inactive and Pf Dd2 growth -86.4.
C[C@@H]1CN([C@H](C)CO)C(=O)c2cccc(NS(=O)(=O)c3ccccc3)c2O[C@@H]1CN(C)Cc1ccc(C(=O)Nc2ccccc2N)cc1 was read as C diff HTS inactive and Pf Dd2 growth -84.6.
CCCC(=O)Nc1ccc2c(c1)C(=O)N(C)[C@@H]1CC[C@H](CC(=O)NCc3cccc(F)c3)O[C@@H]1CO2 was read as T cruzi growth inactive and Pf Dd2 growth inactive.
Screening C[C@@H]1CN([C@@H](C)CO)C(=O)c2c(c3ccccc3n2C)-c2ccccc2CO[C@H]1CN(C)C(=O)c1cc(Cl)cc(Cl)c1 returned C diff HTS inactive and Pf Dd2 growth -83.
Screening O=C(Nc1ccccc1F)N1CCCCN2[C@H](CO)[C@@H](c3ccc(C4=CCCC4)cc3)[C@H]2C1 returned T cruzi growth inactive, C diff HTS inactive and Pf Dd2 growth inactive.
C[C@@H]1CN([C@@H](C)CO)C(=O)Cc2cc(NC(=O)Cc3ccccc3)ccc2O[C@H]1CN(C)CC1CC1 was read as T cruzi growth inactive, C diff HTS inactive and Pf Dd2 growth inactive.
Screening C[C@H](CO)N1C[C@H](C)[C@H](CN(C)Cc2ccc(C(F)(F)F)cc2)OCCCC[C@H](C)Oc2ccc(NS(=O)(=O)c3cccs3)cc2C1=O returned C diff HTS inactive and Pf Dd2 growth inactive.
OC[C@@H]1[C@@H](c2ccccc2)C2(CN(CC3CC3)C2)N1Cc1ccc(F)cc1 was read as C diff HTS inactive and Pf Dd2 growth -88.
